Laboratory results as given in PubChem BioAssay AID2551 (National Center for Advancing Translational Sciences (NCATS), 2010).
Out of some 310,000 compounds screened, about 17,000 (5.5%) were called active. Not shown: some 11% with an inconclusive outcome. Calls follow the shape of the dose curve; as a rule, active = well fitted inhibition curve with a large enough effect; inconclusive = small, poorly fitted or top-dose-only effect, or effect the other way; inactive = no such curve, though single readings can be large or run the other way. The entries come from a sample that favours actives as a whole.

target: Nuclear receptor ROR-gamma (Mus musculus) (UniProt P51450); experiment: qHTS for inhibitors of ROR gamma transcriptional activity; conditions: Drosophila S2 Gal4-RORgamma UAS-luciferase reporter, 20 h; series mostly up to 53.6 µM; also: nearly all actives have a fitted effect of over 60% in size
Outline: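 ROR gamma transcriptional activity was tracked as Gal4-UAS luciferase output in stably transfected Drosophila Schneider cells, with compound added 1 hr before 700 uM copper sulfate induction and a 20 hr ambient-temperature incubation.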
% is scaled to controls: 0 for no effect and ±100 for the full control effect; potency is read from the fitted curve at half-maximal effect.

Sequence of Nuclear receptor ROR-gamma (Mus musculus) (P51450 whole entry, looked up, the tested form may be a part): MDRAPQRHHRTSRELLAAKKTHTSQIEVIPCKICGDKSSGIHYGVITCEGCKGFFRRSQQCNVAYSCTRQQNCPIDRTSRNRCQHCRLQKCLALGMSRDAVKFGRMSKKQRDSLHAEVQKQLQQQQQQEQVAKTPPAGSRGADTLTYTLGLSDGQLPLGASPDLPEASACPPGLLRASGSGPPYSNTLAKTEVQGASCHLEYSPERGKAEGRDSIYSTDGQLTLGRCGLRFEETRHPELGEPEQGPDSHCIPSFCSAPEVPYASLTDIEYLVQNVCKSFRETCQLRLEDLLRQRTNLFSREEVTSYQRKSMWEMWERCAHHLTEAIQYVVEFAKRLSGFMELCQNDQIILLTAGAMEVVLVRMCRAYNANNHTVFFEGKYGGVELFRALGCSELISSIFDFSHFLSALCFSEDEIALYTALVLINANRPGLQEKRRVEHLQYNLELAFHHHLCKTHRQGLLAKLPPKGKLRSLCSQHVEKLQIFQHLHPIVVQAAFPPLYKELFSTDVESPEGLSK

Potency, inactive:
COc1ccccc1Oc1nc(-c2cccnc2)nc2ccccc12, COc1ccc2[nH]c(C)c(CCN(Cc3cccs3)C(=S)Nc3ccccc3OC)c2c1, Cc1noc(C)c1CCC(=O)N1CCCC(CO)(Cc2ccccc2)C1 (centres undefined), C=CCSc1nc2c(c(=O)[nH]c(=O)n2C)n1Cc1ccccc1, COc1ccc(-c2cn(-c3ccc(C)cc3)c(=O)n2CC(=O)Nc2ccc(OC)c(OC)c2)cc1, COc1ccc(/C=C(/NC(=O)c2ccccc2)C(=O)Nc2cccc(C(=O)O)c2)cc1, O=C(CCc1ccccc1)NCc1cccnc1, O=C(Nc1cccnc1)c1cc(Cl)ccc1Cl, CCCCCC(=O)Nc1ccc(C(=O)N/N=C/c2ccc([N+](=O)[O-])cc2)cc1, Cc1ccc(OCC(=O)NCCCNC(=O)c2ccco2)cc1C, Cn1ncc2c(N3CCCCC3)nc(NCCCO)nc21, Cc1ccc2[nH]c(C)c(CCNC(=O)NC3CCCCC3)c2c1, O=C(CCCN1C(=O)/C(=C\c2ccccc2)SC1=S)Nc1ccccc1O, CCn1c(SCc2cccc(C(=O)O)c2)nnc1-c1ccc(Cl)cc1, Cc1ccccc1OCC(=O)Nc1nnc(S(=O)(=O)N2CCCC2)s1, O=C(c1ccc(CS(=O)(=O)c2ccccc2)o1)N1CCN(c2ccccc2)CC1, Nc1nc(Nc2ccccc2F)nc(NC2CCCCC2)c1[N+](=O)[O-], CCc1ccc(NC(=O)C(=O)NNC(=O)c2cccs2)cc1, COc1ccc(C(=O)Nc2ccc(CN3CCOCC3)cc2)cc1, CC1COc2ccccc2N1C(=O)c1ccc(F)cc1 (centres undefined), CCOC(=O)C1(Cc2ccccc2C)CCCN(C(=O)CN2C(=O)CSC2=O)C1 (centres undefined), COc1ccc(OC)c(C(C)NC(=S)Nc2ccc(S(=O)(=O)Nc3ncccn3)cc2)c1 (centres undefined), C[C@@H](NC(=O)[C@@H]1Cc2ccccc2CN1)C(=O)NC1CCCC1, COc1ccc(N2C(=O)CN=C2Nc2cccc(C)c2C)cc1OC, COc1ccccc1NC(=O)c1ccc(C)s1, CCOC(=O)C1=C(c2ccccc2)NC(=O)NC1c1cc(OCC)c(O)c([N+](=O)[O-])c1 (centres undefined), CCn1c(Cc2ccc(OC)cc2)nnc1SCC(=O)Nc1ccc(N2CCOCC2)cc1, O=C(NNC(=S)NCc1ccccc1)c1ccc(OC(F)F)cc1, CC/C(O)=C1\C(=O)CC(C)(C)CC1=NCCc1nc2ccccc2[nH]1, NC(=O)Cn1cc(/C=N\NS(=O)(=O)c2ccccc2)c2ccccc21, NS(=O)(=O)c1ccc(NC(=S)NC(=O)c2cccnc2)cc1, C=CCn1c(SCc2ccccc2)nc2c1c(=O)[nH]c(=O)n2C, CCOC(=O)c1ccc(N2C(=O)CC(Sc3nc(O)c(CC)c(=O)[nH]3)C2=O)cc1 (centres undefined), CCOC(=O)c1cc(Sc2ccccc2N)cc(C(=O)OCC)n1, COc1ccc(C(=O)NNC(=O)c2cc(C)[nH]n2)cc1, Cc1ccc(NC(=O)CN(C)Cc2ccc(F)cc2)c([N+](=O)[O-])c1, CCOC(=O)C1CCCN(S(=O)(=O)c2ccc3c(c2)C(C)(C)C(=O)N3C)C1 (centres undefined), CCOC(=O)Cn1c(O)c(N=NC(=O)CNC(=O)Cc2ccccc2)c2ccccc21, CCn1c(C(C)NC(=O)c2ccc(C)cc2)n[nH]c1=S (centres undefined), O=c1c([N+](=O)[O-])cc(C(F)(F)F)cn1Cc1cccc(Cl)c1, Cc1cccc(-c2nc(CS(=O)CC(=O)NC(C)CCc3ccccc3)c(C)o2)c1 (centres undefined), COc1ccc(OC)c(CNC(=O)Cn2nc(C)c3c(C)n(-c4ccc(C)cc4)nc3c2=O)c1, COc1ccc(-c2cn3ccsc3n2)cc1, CC1CC(=O)N(CC(=O)Nc2cccc(Cl)c2)c2ccccc2S1(=O)=O (centres undefined), Cc1cc(C)c(S(=O)(=O)Nc2c(C)n(C)n(-c3ccccc3)c2=O)cc1[N+](=O)[O-], COc1ccc(N2CCN(Cc3nnc(-c4ccccc4)o3)CC2)cc1, Cc1ccc(C(=O)NCC(=O)OCc2nnc(-c3ccccc3)o2)cc1, COc1ccc(NS(=O)(=O)c2ccc(F)cc2F)cn1, CCCc1cc(=O)[nH]c(SCC(=O)OCc2ccccc2)n1, CCn1c(C)c(C)c2cc(C(=O)N3CCN(c4cccc(C)c4C)CC3)ccc21, Cc1cccc(NC(=O)Cc2ccc(Br)cc2)n1, CCOC(=O)Nc1sc(C(=O)N(C)C)c(C)c1C(=O)OCC, COc1ccc(CCNC(=O)CSCc2ccc(Br)cc2)cc1OC, C=CCC1=C/C(=C\c2c(N)n3nc(CC(=O)N4CCOCC4)sc3nc2=O)C=C(OC)C1=O, CCCCOC(=O)c1[nH]c(C)c(C(=O)OC)c1C, COc1ccc(N2CC(C(=O)N[C@@H](C)C(=O)N3CCCCC3)CC2=O)cc1 (some centres undefined), O=C(C1CCCO1)N1CCN(C(=S)Nc2cccc(Cl)c2)CC1 (centres undefined), Cc1ccc(NC(=O)CSc2nnc(CNC(=O)c3ccccc3F)o2)cc1Cl, CCOC(=O)C1CCN(C(=O)CN2C(=O)c3cccnc3Oc3ccc(C)cc32)CC1, Cc1cccc(CNS(=O)(=O)c2ccc(-c3cnc(C4CC4)o3)cc2)c1, O=C(N/N=C/c1ccc(OC(=O)c2ccccc2Cl)cc1)c1ccc(O)cc1, NC(=O)C1CC(=O)N(c2ccc(OCC(=O)NCc3ccccc3)cc2)C1 (centres undefined), NC(N)=N/N=C/c1ccc(Cl)c([N+](=O)[O-])c1, COCCNc1nc(N)c([N+](=O)[O-])c(N2CCCCCC2)n1, CCCCNC(=O)CCn1c(=S)[nH]c2cc3c(cc2c1=O)OCO3, CC(NC(=O)COc1ccc(-c2ccccc2)cc1)C1CCCO1 (centres undefined), O=C(O)CCCc1ccccc1, CC(=O)Nc1cccc(NC(=O)c2c(-c3ccccc3)noc2C)c1, C/C(=N/NC(=O)c1ccc(NC(=O)c2ccc(F)cc2)cc1)c1ccccc1, CNC(=O)c1ccc2nc(NC(C)=O)sc2c1, CSCCC(NS(=O)(=O)c1ccccc1F)C(=O)N1CC=C(c2ccccc2)CC1 (centres undefined), O=C(O)c1ccc(Cn2c(=S)[nH]c3cc(Cl)ccc3c2=O)cc1, CNC(=S)NNC(=O)c1cccn(Cc2ccccc2)c1=O, CCn1ccnc1CN(C)C(=O)c1cc(COc2ccc(Cl)cc2OC)on1, COc1cccc(NC(=O)c2nn(-c3ccc(OC)cc3OC)c(=O)c3ccccc23)c1, O=C(CCNc1n[nH]c(=O)[nH]c1=O)N/N=C\c1ccc(Br)cc1, Cc1cc(=O)[nH]c(N/N=C/c2ccc3c(c2)OCCO3)n1, COc1ccc(-c2nc(N)ncc2-c2ccc(Cl)cc2)c(O)c1, COc1cc(C)cc(CN2CCC(Cc3ccccc3)CC2)c1O, O=C(N/N=C/c1cccc(Br)c1)c1ccc(N2CCCC2=O)cc1, O=C1CSc2ccc(S(=O)(=O)NCc3ccccc3)cc2N1, CCOC(=O)C1=C(O)CSC1=Nc1cccc(Cl)c1, Cc1cccc(C(=O)NCCCN(C)CCCNC(=O)c2cccc(C)c2)c1, CN1C(=O)CN2CCc3ccccc3C2c2cc(Cl)ccc21 (centres undefined), O=C(NC1CCN(Cc2ccccc2)CC1)c1ccccc1F, C/C(=N\NC(=O)c1ccccc1C)c1ccc(N2CCOCC2)cc1, CCCC1=Nc2cc(C(=O)NCCN3CCCC3)ccc2Sc2ccccc21

Potency, active:
Cc1c(CN2CCC(CO)(CCOc3ccccc3)CC2)[nH]c2ccc(Cl)cc12 11.2 µM, COc1cccc2sc(NNC(=O)c3nc4ccccc4s3)nc12 3.55 µM, COc1ccc(C(=O)CC(=O)c2ccc(C)cc2)c(O)c1 10 µM, N=C1C(c2nc3ccccc3s2)=C(O)CN1NC(=O)c1ccc([N+](=O)[O-])cc1 2.82 µM, CCOc1cccc(/C=N/N2C(=O)CSC2=S)c1O 3.16 µM, CCNc1ncc2ncc(=O)n(Cc3cccc(OC)c3)c2n1 12.6 µM, N#C/C(=C(/O)COC(=O)COc1ccc(Cl)cc1)c1nc2ccccc2[nH]1 8.91 µM, CC1CCCCC1NC(=O)/C(C#N)=C/C=C/c1ccccc1[N+](=O)[O-] (centres undefined) 8.91 µM, CCCC(O)(CCC)C(=O)NN(C(=O)CCl)c1cccc(C)c1 15.8 µM, Cc1cc(SCC(=O)NCCN2C(=O)CSC2=O)nc2ccccc12 11.2 µM, O=C(c1ccc(Cl)cc1)N1N=C(c2ccccn2)CC1(O)C(F)(F)F (centres undefined) 1.41 µM, O=C(/C=C/c1ccco1)NC(=S)Nc1ccccc1Br 11.2 µM, C=CC(=O)c1ccc2ccccc2c1 0.631 µM, CCc1ccc(C(=O)NC(=S)Nc2ccccc2N2CCOCC2)cc1 3.55 µM, CC(C)C(NS(=O)(=O)c1cccs1)C(=O)Nc1nc(C(C)(C)C)cs1 (centres undefined) 11.2 µM, Cc1cc(N=Nc2ccc3ccccc3c2)ccc1O 11.2 µM, COc1ccc(C(=O)N/N=C(\C)CC(=O)Nc2ccc(Cl)cn2)cc1 5.01 µM, COc1ccc(-c2cn(-c3ccc(OC)cc3)c(=S)[nH]2)cc1 0.398 µM, Fc1ccccc1/C=C1\CCCC2=C1Nc1ncnn1C2c1ccccc1F (centres undefined) 2.82 µM, CCN1CCN(c2cc3nc(C)n(Cc4ccccc4)c(=O)c3cc2NC(=O)c2ccccc2F)CC1 11.2 µM, COc1ccc(C(=O)NC(=S)Nc2ccc(N3CCCC3)cc2)cc1OC 0.447 µM, O=C(Nc1nnc(-c2ccccc2)o1)c1cc(-c2cccs2)nc2ccccc12 4.47 µM, CCOc1cc(NC(=S)NCCCOC)c(OCC)cc1NC(=O)c1ccco1 20 µM, O=C1N/C(=N\N=C\c2ccco2)SC1Cc1ccc(F)cc1 (centres undefined) 1 µM, Cn1c(CC(=O)Nc2ccccc2)nnc1SCC(=O)c1ccccc1 3.55 µM, CCOC(=O)c1cc2c(nc1NC(=S)Nc1ccccc1)CC(C)(CC)OC2 (centres undefined) 3.55 µM

Activity change, negative = inhibition, inactive:
CC(=O)OC(C(=O)NC1CCCCC1)c1ccccc1 (centres undefined) -6.92% [at 10 µM]
